LANA-H2A inh: blocks KSHV LANA binding to histone H2A/H2B | AID 2629 | cell-free LANA-H2A/H2B peptide, fluorescence polarization | Q9QR71 | hit rate 0.6% among 320,000 | inhibition, % (no concentration beside the values); in the data active = inhibition mostly above about 10%, no sharp cut-off; inactive = mostly below about 6.7%
Keap1 Nrf2 FP: inhibitors of human Keap1-Nrf2 protein-protein interaction; hit rate 0.15% among 340,000; AID 504523; inhibition, % at 9.4 µM; Q14145; Keap1 Kelch-Nrf2 peptide fluorescence polarization, 1536-well; in the data active = inhibition above about 12%;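 also: human Keap1 Kelch domain with fluorescein labeled Nrf2 9mer peptide probe; higher means more block of Keap1 binding to Nrf2 peptide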
Target sequence (Q14145 whole entry, looked up, the tested form may be a part): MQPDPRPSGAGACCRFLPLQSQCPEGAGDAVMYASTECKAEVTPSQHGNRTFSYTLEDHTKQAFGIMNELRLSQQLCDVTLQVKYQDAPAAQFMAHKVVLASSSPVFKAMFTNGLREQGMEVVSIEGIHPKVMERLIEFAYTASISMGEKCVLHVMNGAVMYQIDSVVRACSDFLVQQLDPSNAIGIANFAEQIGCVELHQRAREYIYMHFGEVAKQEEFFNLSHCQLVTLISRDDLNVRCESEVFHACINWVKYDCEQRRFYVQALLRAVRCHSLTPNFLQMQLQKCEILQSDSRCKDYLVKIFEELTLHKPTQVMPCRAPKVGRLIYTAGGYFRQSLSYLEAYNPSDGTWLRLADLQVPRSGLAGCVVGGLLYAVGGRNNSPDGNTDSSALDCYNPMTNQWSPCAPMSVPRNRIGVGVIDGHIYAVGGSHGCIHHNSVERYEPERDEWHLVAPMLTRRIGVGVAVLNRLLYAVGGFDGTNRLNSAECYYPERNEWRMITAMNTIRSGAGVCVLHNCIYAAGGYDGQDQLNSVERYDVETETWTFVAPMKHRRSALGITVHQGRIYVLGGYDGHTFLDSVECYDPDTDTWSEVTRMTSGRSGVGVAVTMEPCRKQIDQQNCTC
RTF Ca sens inh: cardiac RTF calcium desensitization | hit rate 0.12% among 340,000 | IANBD-labeled cardiac RTF, Ca2+ fluorescence | inhibition, % at 7.15 µM | P19429+P45379;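 active = inhibition above the mean inhibition of all tested compounds plus 3 SD, cut at about 17% in these data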;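 also: assay run at fixed EC70 calcium of 1.6 mM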
RTF Ca sens act: cardiac RTF calcium sensitization. P19429+P45379. IANBD-labeled TnC RTF fluorescence at EC20 calcium; 0% EC20 calcium, 100% full calcium. activation, % at 7.2 µM. hit rate 0.24% among 340,000. AID 493008;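 active = activation above the mean over all tested compounds plus 3 SD, cut at about 30% in these data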;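 also: rise in fluorescence read as greater calcium sensitivity of cardiac thin filaments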
LANA DNA inh: KSHV C-LANA DNA binding inhibition; inhibition, % at 9 µM; MBP-C-LANA/FAM-LBS DNA binding, fluorescence polarization; hit rate 0.078% among 340,000; AID 504423;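 active = highest replicate inhibition at or above 60% at 9 µM, even if other replicates fall short; inactive = all replicates below 60% inhibition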
Each line names hits and unclear results; the compound was inactive in the other large screens. Rows were chosen to be rich in hits. Some 0.99% of all compounds tested hit in one or more screens of this group.

O=C(Nc1ccc(CN2CCOCC2)cc1)c1ccc(-c2cccc([N+](=O)[O-])c2)o1	LANA-H2A inh 26
COc1cc2[nH]c(=S)nc(NCc3cccs3)c2cc1OC	none
C=CCC[C@H](Cc1ccc(F)cc1)C(=O)O[C@H](CNC(=O)[C@@H](CC=C)CC(=O)N(CCO)Cc1ccccc1)c1ccccc1	LANA-H2A inh 71.3
O=C(Nc1cc(F)ccc1F)C1CCCN(c2ncnc3c2nc2n3CCCCC2)C1 (stereo unspecified)	none
COc1cc(C(=O)Oc2ccccc2N)cc(OC)c1OC	none
O=C(/C=C/c1ccccc1)c1ccc2c(c1)OCO2	none
CCN(CC)c1ccc(-c2sc(Nc3ccccc3)n[n+]2-c2ccc(F)cc2)cc1	RTF Ca sens act 31
COc1ccc2c(=O)c(-c3cnn(-c4ccccc4)c3)c(C)oc2c1	LANA-H2A inh 22
Cc1nn(Cc2ccccc2)c(C)c1C(=O)NCCN1C(=O)S/C(=C\c2ccccc2)C1=O	none
CCOc1ccc(S(=O)(=O)Nc2cc(NS(=O)(=O)c3ccc(OCC)cc3)cc(C(=O)O)c2)cc1	Keap1 Nrf2 FP 22
COc1cc(NC(=O)COc2ccccc2)c(OC)cc1NC(C)=O	LANA-H2A inh 14.3
CCCCn1c(N)c(N(CCC(C)C)C(=O)CCCc2nc3ccccc3s2)c(=O)[nH]c1=O	none
C/C=C(\C)CN1CCC(n2nccc2NC(=O)c2ccc3c(c2)OCO3)CC1	LANA-H2A inh 74.7
CC(=O)c1cccc(NS(=O)(=O)N2CCCCC2)c1	none
O=C(Nc1ccnn1C1CCN(C(=O)c2cccc(C(F)(F)F)c2)CC1)C1CC1	LANA-H2A inh 16.5
Cc1nc2ccc(Nc3nc4cc(S(=O)(=O)N5CCOCC5)ccc4o3)cc2s1	none
CCc1ccc(Nc2n[n+](-c3ccccc3)c(-c3ccc(OCc4ccccc4)cc3)s2)cc1	none
N#Cc1ccccc1NC(=O)CC1c2ccccc2Oc2ccccc21	none
O=C(C1CCN(Cc2nc(-c3ccc(Cl)cc3)no2)CC1)N1CCOCC1	none
O=C(NC1CCCCC1)NC1(C(=O)N2CCN3CCCC3C2)CCCCC1 (stereo unspecified)	LANA-H2A inh 29
CC(C)OC(=O)CC(=O)c1sc2nc3c(cc2c1N)CN(C)CC3	LANA-H2A inh 74 (no result: Keap1 Nrf2 FP, RTF Ca sens inh, RTF Ca sens act, LANA DNA inh)
COc1ccccc1NC(=O)Nc1nnc(C(C)c2ccccc2)s1 (stereo unspecified)	none
O=C(O)Cc1c[nH]c2cccc(O)c12	LANA DNA inh 101.8
COc1ccc(CCN(C)C(=O)C(CCSC)NC(=O)c2ccco2)cc1OC (stereo unspecified)	none
CC(=O)NS(=O)(=O)c1ccc(NC(=O)/C=C/c2ccc(C)o2)cc1	none
Cc1oc2c(C)c3oc(=O)c(CCC(=O)N4C[C@H]5C[C@@H](C4)c4cccc(=O)n4C5)c(C)c3cc2c1C	LANA-H2A inh 35.1
O=[N+]([O-])c1cc(C=NN2CCCCCC2)ccc1Cl	none (no result: LANA-H2A inh)
Cc1ccc(OCC(=O)OCCN2C(=O)c3ccccc3C2=O)cc1C	LANA-H2A inh 19.4
COCC(=O)Oc1c(S(=O)(=O)c2ccc(C)cc2)c(C)nn1-c1ccccc1	none (no result: LANA-H2A inh)
O=C(Nc1ccccc1Oc1ccsc1C(=O)O)c1ccccc1F	LANA-H2A inh 98
CCOc1ccc(NS(=O)(=O)c2ccc(NS(=O)(=O)c3ccccc3)cc2)cc1	none
COc1ccc(C(=O)c2ccccc2)c(O)c1	none
NC(=S)NN=C(c1ccccc1)c1ccccc1	none
COCCOC(=O)C1=C(C)N(c2ccccc2)C(=S)NC1c1ccccc1C(F)(F)F (stereo unspecified)	LANA-H2A inh 35.0
C=CCNC(=O)C1CCCN(S(C)(=O)=O)C1 (stereo unspecified)	none
O=C(OCCN1C(=O)c2cccc3c(N4CCOCC4)ccc(c23)C1=O)c1cccc(Cl)c1	LANA-H2A inh 36.8 (no result: Keap1 Nrf2 FP, RTF Ca sens inh, RTF Ca sens act, LANA DNA inh)
CC(C)S(=O)(=O)c1nsc2nc(=O)c(/C=C3\C=Nc4ccccc43)c(N)n12	none
COCCCNCCOc1ccc(C(C)(C)c2ccccc2)cc1	none
O=C(/C=C/c1ccc(F)cc1)N1CC[C@@]2(O)CCCC[C@H]2C1	LANA-H2A inh 4.7
CCOc1ccc(NC(=O)CN(C)C(=O)c2cn3ccccc3n2)cc1OCC	none
O=C(O)c1cccc(NC(=O)c2ccccc2NC(=O)c2ccccc2F)c1	LANA-H2A inh 17
CC1CCN(c2ccc3nnc(CCC(=O)Nc4cccc(F)c4)n3n2)CC1	none
Cc1ccc(NC(=O)CS(=O)(=O)c2cn(CC(=O)N3CCOCC3)c3ccccc23)cc1	LANA-H2A inh 18.4
C/C(=N\NC(=O)c1cc2c(s1)CCC(C)C2)c1ccncc1 (stereo unspecified)	none
CCS(=O)(=O)CCn1c([N+](=O)[O-])cnc1C	LANA-H2A inh 10.8
